# Measured values reported in paper PMC7862700, “An all-to-all approach to the identification of sequence-specific readers for epigenetic DNA modifications on cytosine”.
# Key:
# Assay in all cases: DAPPL (digital affinity profiling via proximity ligation, sequencing); 10 mM Tris-HCl pH 7.5, 50 mM NaCl, 1 mM DTT, 4% glycerol, room temperature, 30 min; GST-TFs on glutathione beads, 16-mer random dsDNA library, 0.1% formaldehyde crosslink after washing; high values mean tight binding
# FLI1 = target: T1, FLI1 (Homo sapiens, UniProt Q01543 1-452); conditions: protein: recombinant; tags: N-terminal GST; dsDNA, one strand shown
# T1 sequence: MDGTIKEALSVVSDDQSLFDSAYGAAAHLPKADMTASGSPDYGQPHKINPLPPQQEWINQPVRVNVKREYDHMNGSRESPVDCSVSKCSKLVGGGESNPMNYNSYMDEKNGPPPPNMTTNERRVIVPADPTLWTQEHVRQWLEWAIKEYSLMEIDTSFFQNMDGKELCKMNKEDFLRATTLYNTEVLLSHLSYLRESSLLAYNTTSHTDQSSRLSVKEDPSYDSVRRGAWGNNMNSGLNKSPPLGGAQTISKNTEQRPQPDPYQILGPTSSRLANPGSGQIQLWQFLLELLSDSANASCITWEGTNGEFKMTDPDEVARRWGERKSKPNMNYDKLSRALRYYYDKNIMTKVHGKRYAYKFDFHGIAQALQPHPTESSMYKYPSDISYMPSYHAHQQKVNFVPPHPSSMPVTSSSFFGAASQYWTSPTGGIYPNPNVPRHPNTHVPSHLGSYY
# Procedure, shortened: (§1)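 Binding signal is defined as a hexamer's read frequency for one factor over its frequency for the tag-only sample. To obtain reads, GST-fused human transcription factors were expressed in yeast, captured on glutathione beads, barcoded with DNA and pooled with that sample. Pools met 200 nmole of a 16-mer random double-stranded DNA library in Tris/NaCl/DTT/glycerol buffer for 30 min at room temperature before washing, 0.1% formaldehyde crosslinking, proximity ligation (BsaI/T4 ligase, 1 h, 37 °C), PCR and Illumina NextSeq500 sequencing.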
# ELK1 = target: T2, ELK1 (Homo sapiens, UniProt P19419 1-428); conditions: protein: recombinant; tags: N-terminal GST; dsDNA, one strand shown
# T2 sequence: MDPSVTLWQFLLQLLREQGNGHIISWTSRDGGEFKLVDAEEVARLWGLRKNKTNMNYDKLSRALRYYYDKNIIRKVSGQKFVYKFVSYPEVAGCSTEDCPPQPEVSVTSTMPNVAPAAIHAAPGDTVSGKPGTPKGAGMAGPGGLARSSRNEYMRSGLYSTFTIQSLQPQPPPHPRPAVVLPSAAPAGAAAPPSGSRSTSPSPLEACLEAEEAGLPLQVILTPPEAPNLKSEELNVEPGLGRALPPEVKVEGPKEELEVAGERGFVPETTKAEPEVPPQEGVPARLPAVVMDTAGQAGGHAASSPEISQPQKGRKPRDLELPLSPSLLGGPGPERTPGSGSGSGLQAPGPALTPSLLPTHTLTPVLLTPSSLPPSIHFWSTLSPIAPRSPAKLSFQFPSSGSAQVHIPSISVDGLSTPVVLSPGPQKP
# Procedure, shortened: as §1
# GABPA = target: T3, GABPA (Homo sapiens, UniProt Q06546 1-454); conditions: protein: recombinant; tags: N-terminal GST; dsDNA, one strand shown
# T3 sequence: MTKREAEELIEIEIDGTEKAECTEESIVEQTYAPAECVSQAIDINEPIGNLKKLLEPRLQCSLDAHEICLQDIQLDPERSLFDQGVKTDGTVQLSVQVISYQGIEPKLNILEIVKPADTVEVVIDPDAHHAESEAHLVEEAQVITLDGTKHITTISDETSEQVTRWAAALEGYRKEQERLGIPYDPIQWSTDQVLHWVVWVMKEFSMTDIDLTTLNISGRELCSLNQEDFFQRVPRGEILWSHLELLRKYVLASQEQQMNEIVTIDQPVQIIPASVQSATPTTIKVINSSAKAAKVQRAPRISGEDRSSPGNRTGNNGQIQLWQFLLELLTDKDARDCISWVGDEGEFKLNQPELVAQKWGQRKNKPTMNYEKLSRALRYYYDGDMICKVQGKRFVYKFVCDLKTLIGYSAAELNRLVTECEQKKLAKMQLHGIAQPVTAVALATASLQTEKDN
# Procedure, shortened: as §1
# ERG = target: T4, ERG (Homo sapiens, UniProt P11308 1-479); conditions: protein: recombinant; tags: N-terminal GST; dsDNA, one strand shown
# T4 sequence: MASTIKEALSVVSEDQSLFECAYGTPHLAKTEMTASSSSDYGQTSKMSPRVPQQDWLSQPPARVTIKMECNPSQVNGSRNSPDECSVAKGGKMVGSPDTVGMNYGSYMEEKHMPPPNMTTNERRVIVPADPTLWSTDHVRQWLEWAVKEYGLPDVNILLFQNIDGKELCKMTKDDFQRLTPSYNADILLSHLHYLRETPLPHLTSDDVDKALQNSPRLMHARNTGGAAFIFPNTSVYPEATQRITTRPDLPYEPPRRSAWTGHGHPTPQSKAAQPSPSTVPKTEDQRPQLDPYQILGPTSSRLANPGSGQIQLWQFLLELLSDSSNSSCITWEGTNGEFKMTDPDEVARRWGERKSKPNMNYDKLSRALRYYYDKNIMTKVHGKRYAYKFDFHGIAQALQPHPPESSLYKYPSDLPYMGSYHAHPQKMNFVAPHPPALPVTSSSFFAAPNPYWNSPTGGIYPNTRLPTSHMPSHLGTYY
# Procedure, shortened: as §1
# ELF1 = ELF1 (Homo sapiens, UniProt P32519 1-619); conditions: protein: recombinant; tags: N-terminal GST; dsDNA, one strand shown
# ELF1, sequence (P32519 whole entry): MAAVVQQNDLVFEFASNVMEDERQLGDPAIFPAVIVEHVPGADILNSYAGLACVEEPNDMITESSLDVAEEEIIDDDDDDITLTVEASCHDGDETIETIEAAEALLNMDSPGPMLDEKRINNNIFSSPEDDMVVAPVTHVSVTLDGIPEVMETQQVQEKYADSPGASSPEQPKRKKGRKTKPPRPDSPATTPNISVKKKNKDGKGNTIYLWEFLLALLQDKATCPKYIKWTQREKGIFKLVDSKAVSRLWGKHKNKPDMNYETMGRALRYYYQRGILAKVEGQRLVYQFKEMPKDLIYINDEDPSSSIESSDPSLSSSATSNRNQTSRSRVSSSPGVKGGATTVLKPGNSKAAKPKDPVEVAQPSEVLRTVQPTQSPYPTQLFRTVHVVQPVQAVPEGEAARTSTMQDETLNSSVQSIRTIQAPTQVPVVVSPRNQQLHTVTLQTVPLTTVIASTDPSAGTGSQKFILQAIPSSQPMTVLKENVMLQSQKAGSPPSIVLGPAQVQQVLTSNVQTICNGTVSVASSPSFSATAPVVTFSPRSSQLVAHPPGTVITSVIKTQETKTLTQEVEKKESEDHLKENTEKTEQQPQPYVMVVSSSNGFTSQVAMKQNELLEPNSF
# Procedure, shortened: as §1
# EHF = target: T5, EHF (Homo sapiens, UniProt Q9NZC4 1-300); conditions: protein: recombinant; tags: N-terminal GST; dsDNA, one strand shown
# T5 sequence: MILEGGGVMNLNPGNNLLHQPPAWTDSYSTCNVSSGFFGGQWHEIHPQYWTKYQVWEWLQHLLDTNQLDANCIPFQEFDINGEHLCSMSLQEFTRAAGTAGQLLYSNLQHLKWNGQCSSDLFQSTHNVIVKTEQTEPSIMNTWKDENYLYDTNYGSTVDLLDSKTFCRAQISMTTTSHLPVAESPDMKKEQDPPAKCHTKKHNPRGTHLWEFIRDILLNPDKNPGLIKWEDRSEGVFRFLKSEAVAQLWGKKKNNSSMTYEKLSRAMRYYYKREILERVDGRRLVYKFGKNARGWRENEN
# Procedure, shortened: as §1
# SPI1 = SPI1 (Homo sapiens, UniProt P17947 1-270); conditions: protein: recombinant; tags: N-terminal GST; dsDNA, one strand shown
# Procedure, shortened: as §1
# SPIB = SPIB (Homo sapiens, UniProt Q01892 1-262); conditions: protein: recombinant; tags: N-terminal GST; dsDNA, one strand shown
# SPIB, sequence (Q01892 whole entry): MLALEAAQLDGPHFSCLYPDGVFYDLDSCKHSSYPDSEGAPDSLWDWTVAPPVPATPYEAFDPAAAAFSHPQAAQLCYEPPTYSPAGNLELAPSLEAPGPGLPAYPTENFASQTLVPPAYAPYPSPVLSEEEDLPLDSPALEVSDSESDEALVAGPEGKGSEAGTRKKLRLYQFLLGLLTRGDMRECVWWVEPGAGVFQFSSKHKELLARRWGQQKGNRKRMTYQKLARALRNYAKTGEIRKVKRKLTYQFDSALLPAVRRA
# Procedure, shortened: as §1
# ELK3 = target: T6, ELK3 (Homo sapiens, UniProt P41970 1-407); conditions: protein: recombinant; tags: N-terminal GST; dsDNA, one strand shown
# T6 sequence: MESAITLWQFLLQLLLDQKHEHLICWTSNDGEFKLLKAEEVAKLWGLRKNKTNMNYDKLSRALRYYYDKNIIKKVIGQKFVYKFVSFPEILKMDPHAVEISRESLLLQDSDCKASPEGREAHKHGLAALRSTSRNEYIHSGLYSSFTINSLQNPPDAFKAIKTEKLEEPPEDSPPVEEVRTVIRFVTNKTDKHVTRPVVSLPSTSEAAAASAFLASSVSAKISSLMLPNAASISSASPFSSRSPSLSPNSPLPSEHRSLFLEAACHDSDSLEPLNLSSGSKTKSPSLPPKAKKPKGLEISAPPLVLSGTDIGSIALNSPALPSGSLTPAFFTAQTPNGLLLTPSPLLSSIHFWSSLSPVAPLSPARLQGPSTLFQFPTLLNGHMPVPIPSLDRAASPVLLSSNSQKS
# Procedure, shortened: as §1
# FEV = target: T7, FEV (Homo sapiens, UniProt Q99581 1-238); conditions: protein: recombinant; tags: N-terminal GST; dsDNA, one strand shown
# T7 sequence: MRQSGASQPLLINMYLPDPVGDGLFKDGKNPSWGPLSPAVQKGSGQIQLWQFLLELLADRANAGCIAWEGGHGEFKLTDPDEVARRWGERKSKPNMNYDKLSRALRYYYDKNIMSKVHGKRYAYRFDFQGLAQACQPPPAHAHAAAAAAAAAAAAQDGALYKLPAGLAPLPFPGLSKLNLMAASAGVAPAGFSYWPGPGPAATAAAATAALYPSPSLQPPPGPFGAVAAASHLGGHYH
# Procedure, shortened: as §1
# ETV5 = ETV5 (Homo sapiens, UniProt P41161 1-510); conditions: protein: recombinant; tags: N-terminal GST; dsDNA, one strand shown
# ETV5, sequence (P41161 whole entry): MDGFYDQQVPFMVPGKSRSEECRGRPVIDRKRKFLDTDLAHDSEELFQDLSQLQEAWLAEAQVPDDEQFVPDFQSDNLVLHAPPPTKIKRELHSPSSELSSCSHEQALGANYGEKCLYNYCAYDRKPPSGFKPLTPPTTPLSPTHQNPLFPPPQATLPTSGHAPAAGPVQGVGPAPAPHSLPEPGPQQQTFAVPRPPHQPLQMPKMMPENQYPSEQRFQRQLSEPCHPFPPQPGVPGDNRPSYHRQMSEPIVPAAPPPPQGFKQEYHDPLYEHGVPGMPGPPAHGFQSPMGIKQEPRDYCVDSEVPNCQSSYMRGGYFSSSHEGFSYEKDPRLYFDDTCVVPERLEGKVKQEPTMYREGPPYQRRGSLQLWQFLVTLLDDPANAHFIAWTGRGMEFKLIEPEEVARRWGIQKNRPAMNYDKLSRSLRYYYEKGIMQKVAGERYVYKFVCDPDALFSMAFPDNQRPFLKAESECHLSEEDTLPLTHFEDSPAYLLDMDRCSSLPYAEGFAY
# Procedure, shortened: as §1
# HSF1 = HSF1 (Homo sapiens, UniProt Q00613 1-529); conditions: protein: recombinant; tags: N-terminal GST; chain copies: 3; dsDNA, one strand shown
# HSF1, sequence (Q00613 whole entry): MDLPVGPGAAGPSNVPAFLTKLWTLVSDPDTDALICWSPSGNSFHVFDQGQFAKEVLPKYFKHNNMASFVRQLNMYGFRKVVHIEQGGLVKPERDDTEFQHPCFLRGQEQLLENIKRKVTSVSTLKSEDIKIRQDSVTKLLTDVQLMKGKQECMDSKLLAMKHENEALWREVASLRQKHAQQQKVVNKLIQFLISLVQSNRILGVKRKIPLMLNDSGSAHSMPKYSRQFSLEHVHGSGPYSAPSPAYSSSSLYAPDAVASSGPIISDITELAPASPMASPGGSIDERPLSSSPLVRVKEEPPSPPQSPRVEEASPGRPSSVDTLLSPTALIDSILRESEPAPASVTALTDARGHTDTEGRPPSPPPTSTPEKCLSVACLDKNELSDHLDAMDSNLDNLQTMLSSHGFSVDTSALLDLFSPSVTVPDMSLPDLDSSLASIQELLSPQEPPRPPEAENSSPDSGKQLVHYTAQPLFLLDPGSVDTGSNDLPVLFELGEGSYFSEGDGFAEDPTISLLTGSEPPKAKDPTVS
# Procedure, shortened: as §1
# SPIC = target: T8, SPIC (Homo sapiens, UniProt Q8N5J4 1-248); conditions: protein: recombinant; tags: N-terminal GST; dsDNA, one strand shown
# T8 sequence: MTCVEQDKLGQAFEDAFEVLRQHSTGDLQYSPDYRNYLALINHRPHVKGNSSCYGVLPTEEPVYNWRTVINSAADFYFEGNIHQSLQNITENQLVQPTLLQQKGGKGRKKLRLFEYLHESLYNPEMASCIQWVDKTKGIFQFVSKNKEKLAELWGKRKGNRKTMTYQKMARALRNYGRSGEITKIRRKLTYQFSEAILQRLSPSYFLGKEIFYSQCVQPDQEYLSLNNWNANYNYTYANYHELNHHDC
# Procedure, shortened: as §1
# ELF4 = ELF4 (Homo sapiens, UniProt Q99607 1-663); conditions: protein: recombinant; tags: N-terminal GST; dsDNA, one strand shown
# ELF4, sequence (Q99607 whole entry): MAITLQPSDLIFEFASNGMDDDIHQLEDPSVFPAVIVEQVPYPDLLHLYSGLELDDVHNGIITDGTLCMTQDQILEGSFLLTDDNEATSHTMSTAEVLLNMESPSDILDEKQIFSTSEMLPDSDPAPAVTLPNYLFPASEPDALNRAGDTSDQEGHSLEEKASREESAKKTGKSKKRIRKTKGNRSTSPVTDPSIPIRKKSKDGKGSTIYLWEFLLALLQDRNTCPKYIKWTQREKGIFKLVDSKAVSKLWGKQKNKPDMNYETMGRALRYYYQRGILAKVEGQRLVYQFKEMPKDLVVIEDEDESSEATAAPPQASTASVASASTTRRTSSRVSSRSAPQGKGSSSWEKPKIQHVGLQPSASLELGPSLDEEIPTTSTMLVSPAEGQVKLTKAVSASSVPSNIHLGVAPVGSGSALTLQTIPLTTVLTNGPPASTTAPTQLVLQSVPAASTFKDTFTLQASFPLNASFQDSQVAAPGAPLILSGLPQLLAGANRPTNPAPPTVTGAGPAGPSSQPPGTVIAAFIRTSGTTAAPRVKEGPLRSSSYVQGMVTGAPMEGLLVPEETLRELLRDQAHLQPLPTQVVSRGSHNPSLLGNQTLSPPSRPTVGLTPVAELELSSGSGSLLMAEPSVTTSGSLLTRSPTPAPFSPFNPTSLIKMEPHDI
# Procedure, shortened: as §1
# ELK4 = target: T9, ELK4 (Homo sapiens, UniProt P28324-2 1-405); conditions: protein: recombinant; tags: N-terminal GST; dsDNA, one strand shown
# T9 sequence: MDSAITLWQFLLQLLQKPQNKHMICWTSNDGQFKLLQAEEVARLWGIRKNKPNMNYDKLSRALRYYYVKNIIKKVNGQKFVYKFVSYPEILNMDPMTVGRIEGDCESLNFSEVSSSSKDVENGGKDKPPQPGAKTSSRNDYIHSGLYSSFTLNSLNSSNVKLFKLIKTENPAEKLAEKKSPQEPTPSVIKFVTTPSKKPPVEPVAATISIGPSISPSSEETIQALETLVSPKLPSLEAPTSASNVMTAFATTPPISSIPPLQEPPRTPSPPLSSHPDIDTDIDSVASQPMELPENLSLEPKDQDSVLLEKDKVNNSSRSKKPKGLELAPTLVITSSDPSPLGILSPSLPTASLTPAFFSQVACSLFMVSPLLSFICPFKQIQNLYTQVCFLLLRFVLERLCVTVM
# Procedure, shortened: as §1
# ETV2 = target: T10, ETV2 (Homo sapiens, UniProt O00321 1-342); conditions: protein: recombinant; tags: N-terminal GST; dsDNA, one strand shown
# T10 sequence: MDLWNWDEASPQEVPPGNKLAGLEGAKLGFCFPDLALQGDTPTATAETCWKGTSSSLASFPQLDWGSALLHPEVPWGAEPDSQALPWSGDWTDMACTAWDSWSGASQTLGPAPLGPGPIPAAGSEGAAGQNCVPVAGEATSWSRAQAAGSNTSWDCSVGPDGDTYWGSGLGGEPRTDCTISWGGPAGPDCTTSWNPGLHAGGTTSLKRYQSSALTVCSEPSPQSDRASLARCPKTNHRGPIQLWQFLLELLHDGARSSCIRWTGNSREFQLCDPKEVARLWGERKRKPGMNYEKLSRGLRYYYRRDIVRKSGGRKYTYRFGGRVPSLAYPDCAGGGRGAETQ
# Procedure, shortened: as §1
# ELF3 = target: T11, ELF3 (Homo sapiens, UniProt P78545 1-371); conditions: protein: recombinant; tags: N-terminal GST; dsDNA, one strand shown
# T11 sequence: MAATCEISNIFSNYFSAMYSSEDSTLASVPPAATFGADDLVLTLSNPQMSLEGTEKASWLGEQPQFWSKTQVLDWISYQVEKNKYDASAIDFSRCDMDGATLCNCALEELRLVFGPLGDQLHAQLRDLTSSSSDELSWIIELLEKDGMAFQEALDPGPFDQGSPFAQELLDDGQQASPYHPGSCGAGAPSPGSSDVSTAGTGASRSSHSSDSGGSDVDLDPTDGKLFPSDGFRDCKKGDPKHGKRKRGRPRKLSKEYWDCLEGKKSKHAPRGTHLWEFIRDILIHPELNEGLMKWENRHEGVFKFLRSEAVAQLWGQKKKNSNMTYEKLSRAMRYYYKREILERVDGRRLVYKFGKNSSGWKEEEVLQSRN
# Procedure, shortened: as §1
# CRX = CRX (Homo sapiens, UniProt O43186 1-299); conditions: protein: recombinant; tags: N-terminal GST; dsDNA, one strand shown
# CRX, sequence (O43186 whole entry): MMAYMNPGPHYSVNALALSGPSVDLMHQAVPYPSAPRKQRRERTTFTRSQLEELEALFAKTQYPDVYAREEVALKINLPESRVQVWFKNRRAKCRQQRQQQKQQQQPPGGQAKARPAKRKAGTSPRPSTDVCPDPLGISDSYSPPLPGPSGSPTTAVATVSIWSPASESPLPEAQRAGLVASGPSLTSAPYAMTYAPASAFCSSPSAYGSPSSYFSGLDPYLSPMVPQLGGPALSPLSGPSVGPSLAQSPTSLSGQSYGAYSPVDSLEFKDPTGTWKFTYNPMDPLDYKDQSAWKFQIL
# Procedure, shortened: as §1
# ETV1 = ETV1 (Homo sapiens, UniProt P50549 1-477); conditions: protein: recombinant; tags: N-terminal GST; dsDNA, one strand shown
# ETV1, sequence (P50549 whole entry): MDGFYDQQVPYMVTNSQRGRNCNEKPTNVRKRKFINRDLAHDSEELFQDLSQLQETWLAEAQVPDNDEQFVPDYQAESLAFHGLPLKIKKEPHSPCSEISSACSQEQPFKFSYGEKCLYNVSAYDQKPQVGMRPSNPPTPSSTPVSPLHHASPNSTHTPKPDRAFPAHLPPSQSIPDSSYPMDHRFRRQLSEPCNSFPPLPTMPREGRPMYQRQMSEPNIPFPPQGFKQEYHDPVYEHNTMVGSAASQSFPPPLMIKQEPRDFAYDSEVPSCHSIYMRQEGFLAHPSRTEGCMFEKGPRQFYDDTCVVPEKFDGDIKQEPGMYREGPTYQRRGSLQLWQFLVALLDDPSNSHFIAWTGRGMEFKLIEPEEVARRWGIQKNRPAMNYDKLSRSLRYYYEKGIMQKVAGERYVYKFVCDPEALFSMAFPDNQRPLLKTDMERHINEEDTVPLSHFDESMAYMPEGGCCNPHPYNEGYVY
# Procedure, shortened: as §1
sequence,measurement,setting,value
GATTTT,binding signal,FLI1,"1.16 fold enrichment (6-mer frequency, TF over GST control)"
same,binding signal,ELK1,"1.15 fold enrichment (6-mer frequency, TF over GST control)"
same,binding signal,GABPA,"1.21 fold enrichment (6-mer frequency, TF over GST control)"
same,binding signal,ERG,"1.12 fold enrichment (6-mer frequency, TF over GST control)"
same,binding signal,ELF1,"1.12 fold enrichment (6-mer frequency, TF over GST control)"
same,binding signal,EHF,"1.18 fold enrichment (6-mer frequency, TF over GST control)"
same,binding signal,SPI1,"1.12 fold enrichment (6-mer frequency, TF over GST control)"
same,binding signal,SPIB,"1.12 fold enrichment (6-mer frequency, TF over GST control)"
same,binding signal,ELK3,"1.07 fold enrichment (6-mer frequency, TF over GST control)"
same,binding signal,FEV,"1.09 fold enrichment (6-mer frequency, TF over GST control)"
same,binding signal,ETV5,"1.1 fold enrichment (6-mer frequency, TF over GST control)"
same,binding signal,HSF1,"1.45 fold enrichment (6-mer frequency, TF over GST control)"
same,binding signal,SPIC,"1.14 fold enrichment (6-mer frequency, TF over GST control)"
same,binding signal,ELF4,"1.15 fold enrichment (6-mer frequency, TF over GST control)"
same,binding signal,ELK4,"1.24 fold enrichment (6-mer frequency, TF over GST control)"
same,binding signal,ETV2,"1.12 fold enrichment (6-mer frequency, TF over GST control)"
same,binding signal,ELF3,"1.14 fold enrichment (6-mer frequency, TF over GST control)"
same,binding signal,CRX,"1.72 fold enrichment (6-mer frequency, TF over GST control)"
same,binding signal,ETV1,"1.17 fold enrichment (6-mer frequency, TF over GST control)"
